Laboratory results reported in PubChem BioAssay AID898 (University of Pittsburgh Molecular Library Screening Center, 2007).
In all, about 140,000 compounds went through this assay and about 220 (0.16%) were called active. The entries come from a sample that favours actives as a whole. A number with no mark means an inactive call. Cut-off read from the data, not from the text of the source: active = inhibition above about 50%; inactive = the rest.

Each compound was assayed on YopH tyrosine phosphatase [Yersinia enterocolitica] (assay: inhibition of Yersinia YopH phosphatase – biochemical, fluorescence Ex485/Em525, primary screen (AID 898)). Settings: hits give high values, concentration not given here.
`O=C(/C(=C/c1cccc(Cl)c1)c1nc2ccccc2[nH]1)c1ccccc1` gave an inhibition of -25%. `Cc1ccc(S(=O)(=O)N2CCOCC2)cc1C(=O)NC(=S)N(Cc1ccccc1)C(C)C` was tested, and the inhibition was -13.5%. For `COc1ccc2c(c1)CC[C@@H]1[C@@H]2CC[C@]2(C)C(=O)CC[C@@H]12`, the inhibition was -40.8%. For `CC/C(=N\NC(=O)c1ccccc1Cl)c1ccc(Br)s1`, the inhibition was -30%. Work on `Cc1ccc(/C=C/C(=O)Nc2cc(S(=O)(=O)N3CCCCCC3)ccc2OCC(F)(F)F)o1` yielded an inhibition of 7.49%. `Cc1ccc2[nH]cc(CCCN3C(=O)c4ccccc4C3=O)c2c1` showed an inhibition of -23.7%. `COc1ccc(C(CC(=O)c2ccccc2)S(=O)(=O)c2ccccc2)cc1` (stereo not drawn) gave an inhibition of -12.2%. For `O=C(COc1nc2ccccc2nc1N1CCOCC1)NCC(F)(F)F`, the inhibition was -21.6%. In the case of `Cn1cnc(C(F)(F)F)c1-c1ccc([N+](=O)[O-])cc1`, the inhibition is reported as -26.6%. In the case of `CCCCN(C)c1ccc([N+](=O)[O-])cc1`, the inhibition is reported as -11%. For `CCc1ccc(NC(=O)C(C)OC(=O)/C=C/c2cccc([N+](=O)[O-])c2)cc1` (stereo not drawn), the inhibition was -14.1%. `Cc1ccc(OCc2nnc(SC3CCc4ccccc4C3=O)n2C)cc1` (stereo not drawn) gave an inhibition of -10.2%. For `O=C(CN1C(=O)/C(=C\c2ccc(C(F)(F)F)cc2)Sc2ccccc21)NCc1ccco1`, the inhibition was -14.7%. In the case of `CC(C)OCCCNC(=O)c1cc(Sc2ccc(F)cc2)nc2ccccc12`, the inhibition is reported as -10.5%. `COc1ccc(NC(=O)c2sc(N3CCOCC3)nc2-c2ccccc2)c(OC)c1` showed an inhibition of -1.88%. `Cc1ccc2c(c1)C1CN(C)CCC1N2C(=O)c1ccccc1NS(=O)(=O)c1ccc(F)cc1C` (stereo not drawn) was tested, and the inhibition was -30.2%. Work on `CC1=C(C)CC(C(=O)NNC(=O)c2csc3c2CCC(C(C)(C)C)C3)C(C(=O)O)C1` (stereo not drawn) yielded an inhibition of -33.4%. Work on `CC(C)CNC(=O)COC(=O)c1ccccc1OCC(=O)Nc1ccc(Br)cc1` yielded an inhibition of -23.1%. `NNc1nc2c(Cl)cccc2s1` showed an inhibition of -22%. With `CC(C)C(=O)Nc1ccc(C(=O)NNC(=O)c2cccs2)cc1` the inhibition was -18.7%. `Cc1ccc(-c2csc(NNC(=O)c3ccccc3)n2)cc1` gave an inhibition of -36.8%. `COc1cccc(-n2c(SCC(=O)c3c[nH]c4ccccc34)nc3ccccc3c2=O)c1` showed an inhibition of -22.8%. In the case of `Cc1ccc(NC(=O)CCC(=O)N/N=C/c2ccco2)c(C)c1`, the inhibition is reported as -19.1%. `COC1=CCC2([N+](=O)[O-])CN(CC(=O)O)CC1([N+](=O)[O-])C2` (stereo not drawn) was tested, and the inhibition was -24.9%. `Cc1nc2ccccc2n1CC(=O)N/N=C/c1cccs1` was tested, and the inhibition was -17.2%. Work on `CCCCOc1ccc(NC(=O)[C@@H]2CCCN2C(=O)C2CCN(S(=O)(=O)c3ccc(C)cc3)CC2)cc1` yielded an inhibition of -8.82%. `CC(C)c1nccn1S(=O)(=O)c1cc([N+](=O)[O-])ccc1Cl` gave an inhibition of -25.1%. Compound `Cc1cc(C)cc(C(=O)NC(=S)Nc2ccc3[nH]c(=O)[nH]c3c2)c1` has an inhibition of -11.9%. In the case of `Cc1ccc(S(=O)(=O)N(CC(=O)Nc2cccc([N+](=O)[O-])c2)Cc2ccc(Cl)cc2)cc1`, the inhibition is reported as -31.4%. `O=C(COC(=O)Cc1ccc(Br)cc1)Nc1c(F)c(F)c(F)c(F)c1F` gave an inhibition of -9.87%. For `COc1ccc(-c2cc(C(F)(F)F)nc(SCC(=O)Nc3ccc4c(c3)OCO4)n2)cc1OC`, the inhibition was -21.2%. With `CCC(C)(C(=O)Nc1ccccc1C)N(C(=O)CNC(C)=O)c1ccc(C)cc1` (stereo not drawn) the inhibition was -34.2%. `CC1(c2cccc([N+](=O)[O-])c2)CC(C)(C)N(C(=O)c2ccccc2)c2ccccc21` (stereo not drawn) showed an inhibition of -13.3%. `COC(=O)/C=C\C(=O)Nc1cccc([N+](=O)[O-])c1` showed an inhibition of -15.7%. Work on `COc1cc(/C=N/NC(=O)c2ccccc2)ccc1OS(=O)(=O)c1ccccc1` yielded an inhibition of -12.8%. `Cc1cccc(OCCNC(=S)NC(=O)c2cccnc2)c1` was tested, and the inhibition was -28.5%. In the case of `Clc1ccc(C2=CSC3=Nc4cccc5cccc(c45)N23)cc1`, the inhibition is reported as 76.1% (active). Compound `O=[N+]([O-])c1ccc(N/N=C2/CCCCC2c2ccccn2)c([N+](=O)[O-])c1` (stereo not drawn) has an inhibition of -15.4%. In the case of `CCNC(=S)N(CCc1c(C)[nH]c2ccc(C)cc12)Cc1ccco1`, the inhibition is reported as -11.6%. `CCOc1ccc(Oc2nc(C)cc(OC)n2)nn1` was tested, and the inhibition was -16%. With `CC(NC(=O)C(=O)NN=C1CCC(C(C)(C)C)CC1)c1ccccc1` (stereo not drawn) the inhibition was -22%. Compound `CCN(CC(=O)NC1CCS(=O)(=O)C1)S(=O)(=O)c1ccccc1` (stereo not drawn) has an inhibition of -27.4%. In the case of `Cc1scc(C(=O)NNC(=S)NCC(C)C)c1C`, the inhibition is reported as -19.1%. Work on `O=C(NCCC1=CCCCC1)c1ccc(Cl)c([N+](=O)[O-])c1` yielded an inhibition of -21.9%. Work on `COc1ccc(-n2c(C)cc(C(=O)CN3C(=O)NC4(CCc5ccccc54)C3=O)c2C)cc1` (stereo not drawn) yielded an inhibition of -19.6%. Work on `CSc1c(SCc2ccccc2)cnn(Cc2ccccc2)c1=O` yielded an inhibition of -31.9%. Work on `COc1ccc(-n2c(C)cc(C(=O)CSc3nnc(-c4cccs4)o3)c2C)cc1` yielded an inhibition of -23.9%. For `O=C(NC(=S)Nc1cc(C(F)(F)F)ccc1N1CCOCC1)c1ccc(-c2cccc(Cl)c2)o1`, the inhibition was -11.4%. `COC(=O)Cc1ccc(NC(=S)NCc2ccccc2)cc1` was tested, and the inhibition was -21.4%. For `CCOc1ccc(Br)cc1S(=O)(=O)Nc1cccc(S(=O)(=O)N(CC)CC)c1`, the inhibition was -29.5%. Compound `CCCNC(=O)OC[C@H]1O[C@H](CCO/N=C/[C@@H](NS(=O)(=O)c2ccc(C)cc2)[C@H](C)/C=C/CC(=O)OC)C=C[C@@H]1Oc1ccc(OC)cc1` has an inhibition of -21.3%. With `Cc1cccc(N2C(=O)SC(SC(=Nc3ccccc3)Nc3ccccc3)C2=O)c1` (stereo not drawn) the inhibition was -18.8%. `O=C(OCc1ccc(Br)cc1)c1cccc(-c2nnc(-c3ccccc3)o2)c1` showed an inhibition of -11.6%. `CCCCC(CC(C)O)c1n[nH]c(=S)n1-c1ccccc1` (stereo not drawn) showed an inhibition of -33.5%. With `COC(=O)c1sc(N)c(C(=O)OC)c1COC(=O)CNS(=O)(=O)c1ccc(C)cc1` the inhibition was -21.7%. `O=c1cc(-c2ccccc2)[nH]c2cc(F)ccc12` showed an inhibition of -25.5%. In the case of `Cc1ccc(N(C(=O)C(F)(F)F)C(C(=O)NC2CCCCC2)c2ccncc2)cc1C` (stereo not drawn), the inhibition is reported as -8.07%. `Cc1ccc(C)c(NC(=O)C(OC(=O)c2ccc(C)s2)c2ccccc2)c1` (stereo not drawn) showed an inhibition of -11.6%. With `Cc1cc(N2CCOCC2)nc(-c2ccc(Br)cc2)n1` the inhibition was 5.67%. `O=c1[nH]c(CN2CCN(S(=O)(=O)c3ccc4c(c3)OCCO4)CC2)nc2sc3c(c12)CCCC3` was tested, and the inhibition was -8.83%. Compound `O=C(COC(=O)/C=C/c1ccc(S(=O)(=O)N2CCCCCC2)cc1)NCc1ccccc1Cl` has an inhibition of -43.5%. `COc1cc(/C=N/NC(=O)CCc2n[nH]c(=O)[nH]c2=O)ccc1O` was tested, and the inhibition was -11.1%. For `Cc1cc(SCC(=O)NCCN2C(=O)CSC2=O)nc2ccccc12`, the inhibition was -4.76%. For `CN(C)c1ccnc2sc(C(=O)c3ccccc3)c(N)c12`, the inhibition was 9.26%. For `CC(=O)Nc1cccc(/C(C)=N/NC(=O)c2c(-c3ccccc3Cl)noc2C)c1`, the inhibition was -32.1%. `COC(=O)NNC(=O)C1CCC(C)CC1` (stereo not drawn) gave an inhibition of -19.5%. In the case of `Cc1ccc(NC(=O)Cn2cccc2C2=NC(c3ccccc3)CO2)c(C)c1` (stereo not drawn), the inhibition is reported as -4.93%. For `CCOC(=O)c1c(/N=C/c2cc(C)ccc2O)sc2c1CCC2`, the inhibition was -9.28%. `COc1ccc(C)cc1NC(=O)C(OC(=O)c1cccc(S(=O)(=O)N(C)c2ccccc2)c1)c1ccccc1` (stereo not drawn) gave an inhibition of -35.9%. In the case of `C=CCNC(=S)NNC(=O)COc1c(Cl)cc(Cl)cc1Cl`, the inhibition is reported as -25.1%. With `Cc1ccc(S(=O)(=O)N(NC2=NS(=O)(=O)c3ccccc32)C(=O)c2ccccc2)cc1` the inhibition was -28.4%. `C/C(=N\NC(=O)c1ccc(CSc2nc(C)cc(C)n2)cc1)C1CCCCC1` showed an inhibition of -27.2%. `CN1CCN(c2ccc(S(=O)(=O)N3CCCCC3)cc2NC(=O)Cc2ccccc2F)CC1` was tested, and the inhibition was -23.6%. For `COc1ccc(OC)c(C(=O)CSc2nnc(-c3cccs3)o2)c1`, the inhibition was -17.3%. For `Cc1ccc(S(=O)(=O)Nc2nc(C)cc(N/N=C/c3ccc(O)cc3)n2)cc1`, the inhibition was -24.5%. For `CCOc1ncccc1C(=O)N(CC)CC(=O)Nc1ccc(NC(C)=O)cc1`, the inhibition was -14.7%. `O=C(NNC(=O)c1cc2c(s1)CCCC2)c1ccccc1` showed an inhibition of -2.47%. For `COc1ccc(-c2nnc(SCC(=O)c3cccs3)o2)c(OC)c1`, the inhibition was 90.3% (active). For `CCCOc1ccc(NC(=O)C2OC3OC(C)(C)OC3C3OC(C)(C)OC23)cc1` (stereo not drawn), the inhibition was -26.3%. With `CCCCCC(=O)Nc1ccc(S(=O)(=O)Nc2ccc(Cl)nn2)cc1` the inhibition was -13.3%. With `N#Cc1ccc(C(=O)Nc2nc(-c3cccs3)c(C(=O)C(F)(F)F)s2)cc1` the inhibition was -10.1%. In the case of `CCCCN=C1C([N+](=O)[O-])=CC=C2C1=NC1(CCCCC1)N2O`, the inhibition is reported as -23.5%. For `Cc1ccc(C(C[N+](=O)[O-])c2c(C)cc3ccccn23)cc1` (stereo not drawn), the inhibition was -23.1%. `COC(=O)c1ccccc1NS(=O)(=O)c1ccc2[nH]c(=O)[nH]c2c1` showed an inhibition of -13.2%. With `COC(=O)Cc1csc(/N=C/c2c(O)n(-c3cccc(C(F)(F)F)c3)c(=O)c3ccccc23)n1` the inhibition was -22.8%. Work on `O=C(O)CCS(=O)(=O)c1ccc(-c2ccccc2)cc1` yielded an inhibition of -26.8%. In the case of `CC(=O)c1ccc(NC(=S)NC(=O)CC(C)C)cc1`, the inhibition is reported as -2.98%. `C=CCn1c(SCC(N)=O)nnc1-c1cc2c(s1)CCC(CC)C2` (stereo not drawn) showed an inhibition of -11%.
